According to PubChem BioAssay:
The source made the active and inactive calls.

Legend:
[1] = small molecules captured by biotinylated probe aFSTL3 – biochemical, small-molecule microarray, fluorescence 635/667, stem cell growth factor project, primary screen (AID 1064); details: higher = more signal;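 also: measures binding of the biotinylated anti-FSTL3 antibody to printed compounds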
[2] = binders from COS7 lysate, DM2A8 probe, primary screen, torsin A project, cell lysate, small-molecule microarray, fluorescence 635/667 (AID 1065); details: higher = more signal, COS7 lysate expressing mutant human TOR1A
[3] = small molecules captured by biotinylated probe aFGF2 – biochemical, small-molecule microarray, fluorescence 635/667, stem cell growth factor project, primary screen (AID 1067); details: higher = more signal;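 also: measures binding of biotinylated aFGF2 protein to printed compounds on slides; z-score merges feature fluorescence and signal-to-noise across triplicate slides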
[4] = small molecules captured by biotinylated probe aFGF10 – biochemical, small-molecule microarray, fluorescence 635/667, stem cell growth factor project, primary screen (AID 1071); details: higher = more signal;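 also: score merges 667 nm spot intensity and signal to noise from triplicate slides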
[5] = target: Neurogenic locus notch homolog protein 2 (Homo sapiens) (UniProt Q04721); experiment: small molecules binding Notch2 protein – biochemical, small-molecule microarray, 635 nm fluorescence, stem cell growth factors, primary screen (AID 1073); details: higher = more signal
[6] = target: Pro-neuregulin-1, membrane-bound isoform (Homo sapiens) (UniProt Q02297); experiment: small molecules binding neuregulin-1 protein – biochemical, small-molecule microarray, fluorescence 635/667, psychiatric disease protein project, primary screen (AID 1075); details: NRG1 binding, 635 nm fluorescence, higher = more signal;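 also: score combines 667 nm spot fluorescence with signal to noise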
[7] = tested on: Neuregulin-1 EGF-like domain; experiment: small molecules binding NRG1 EGF domain – biochemical, small-molecule microarray, 635 nm fluorescence, primary screen (AID 1081); details: higher = more signal;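 also: binding of the protein to compounds printed on small-molecule microarray slides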
[8] = FRG1 expression reporter modulators in myotubes – cell-based, C2C12 myotubes, firefly/Renilla luciferase, luminescence, FRG1 inhibition for FSHD, primary screen (AID 1084); details: FRG1 promoter luciferase, higher = more signal, called active from +8 up or from −8 down
[9] = small molecules captured by biotinylated probe aFST – biochemical, small-molecule microarray, fluorescence 635/667, stem cell growth factor project, primary screen (AID 1086); details: higher = more signal;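 also: score merges 667 nm fluorescence with signal-to-noise of each printed compound spot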
[10] = binders of probe aHhip on microarray, primary screen, stem cell growth factor project, biochemical, small-molecule microarray, fluorescence 635/667 (AID 1087); details: higher = more signal;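 also: score merges spot fluorescence at 667nm with spot signal to noise ratio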

Sequence of Neurogenic locus notch homolog protein 2 (Homo sapiens) (Q04721 whole entry, looked up, canonical isoform): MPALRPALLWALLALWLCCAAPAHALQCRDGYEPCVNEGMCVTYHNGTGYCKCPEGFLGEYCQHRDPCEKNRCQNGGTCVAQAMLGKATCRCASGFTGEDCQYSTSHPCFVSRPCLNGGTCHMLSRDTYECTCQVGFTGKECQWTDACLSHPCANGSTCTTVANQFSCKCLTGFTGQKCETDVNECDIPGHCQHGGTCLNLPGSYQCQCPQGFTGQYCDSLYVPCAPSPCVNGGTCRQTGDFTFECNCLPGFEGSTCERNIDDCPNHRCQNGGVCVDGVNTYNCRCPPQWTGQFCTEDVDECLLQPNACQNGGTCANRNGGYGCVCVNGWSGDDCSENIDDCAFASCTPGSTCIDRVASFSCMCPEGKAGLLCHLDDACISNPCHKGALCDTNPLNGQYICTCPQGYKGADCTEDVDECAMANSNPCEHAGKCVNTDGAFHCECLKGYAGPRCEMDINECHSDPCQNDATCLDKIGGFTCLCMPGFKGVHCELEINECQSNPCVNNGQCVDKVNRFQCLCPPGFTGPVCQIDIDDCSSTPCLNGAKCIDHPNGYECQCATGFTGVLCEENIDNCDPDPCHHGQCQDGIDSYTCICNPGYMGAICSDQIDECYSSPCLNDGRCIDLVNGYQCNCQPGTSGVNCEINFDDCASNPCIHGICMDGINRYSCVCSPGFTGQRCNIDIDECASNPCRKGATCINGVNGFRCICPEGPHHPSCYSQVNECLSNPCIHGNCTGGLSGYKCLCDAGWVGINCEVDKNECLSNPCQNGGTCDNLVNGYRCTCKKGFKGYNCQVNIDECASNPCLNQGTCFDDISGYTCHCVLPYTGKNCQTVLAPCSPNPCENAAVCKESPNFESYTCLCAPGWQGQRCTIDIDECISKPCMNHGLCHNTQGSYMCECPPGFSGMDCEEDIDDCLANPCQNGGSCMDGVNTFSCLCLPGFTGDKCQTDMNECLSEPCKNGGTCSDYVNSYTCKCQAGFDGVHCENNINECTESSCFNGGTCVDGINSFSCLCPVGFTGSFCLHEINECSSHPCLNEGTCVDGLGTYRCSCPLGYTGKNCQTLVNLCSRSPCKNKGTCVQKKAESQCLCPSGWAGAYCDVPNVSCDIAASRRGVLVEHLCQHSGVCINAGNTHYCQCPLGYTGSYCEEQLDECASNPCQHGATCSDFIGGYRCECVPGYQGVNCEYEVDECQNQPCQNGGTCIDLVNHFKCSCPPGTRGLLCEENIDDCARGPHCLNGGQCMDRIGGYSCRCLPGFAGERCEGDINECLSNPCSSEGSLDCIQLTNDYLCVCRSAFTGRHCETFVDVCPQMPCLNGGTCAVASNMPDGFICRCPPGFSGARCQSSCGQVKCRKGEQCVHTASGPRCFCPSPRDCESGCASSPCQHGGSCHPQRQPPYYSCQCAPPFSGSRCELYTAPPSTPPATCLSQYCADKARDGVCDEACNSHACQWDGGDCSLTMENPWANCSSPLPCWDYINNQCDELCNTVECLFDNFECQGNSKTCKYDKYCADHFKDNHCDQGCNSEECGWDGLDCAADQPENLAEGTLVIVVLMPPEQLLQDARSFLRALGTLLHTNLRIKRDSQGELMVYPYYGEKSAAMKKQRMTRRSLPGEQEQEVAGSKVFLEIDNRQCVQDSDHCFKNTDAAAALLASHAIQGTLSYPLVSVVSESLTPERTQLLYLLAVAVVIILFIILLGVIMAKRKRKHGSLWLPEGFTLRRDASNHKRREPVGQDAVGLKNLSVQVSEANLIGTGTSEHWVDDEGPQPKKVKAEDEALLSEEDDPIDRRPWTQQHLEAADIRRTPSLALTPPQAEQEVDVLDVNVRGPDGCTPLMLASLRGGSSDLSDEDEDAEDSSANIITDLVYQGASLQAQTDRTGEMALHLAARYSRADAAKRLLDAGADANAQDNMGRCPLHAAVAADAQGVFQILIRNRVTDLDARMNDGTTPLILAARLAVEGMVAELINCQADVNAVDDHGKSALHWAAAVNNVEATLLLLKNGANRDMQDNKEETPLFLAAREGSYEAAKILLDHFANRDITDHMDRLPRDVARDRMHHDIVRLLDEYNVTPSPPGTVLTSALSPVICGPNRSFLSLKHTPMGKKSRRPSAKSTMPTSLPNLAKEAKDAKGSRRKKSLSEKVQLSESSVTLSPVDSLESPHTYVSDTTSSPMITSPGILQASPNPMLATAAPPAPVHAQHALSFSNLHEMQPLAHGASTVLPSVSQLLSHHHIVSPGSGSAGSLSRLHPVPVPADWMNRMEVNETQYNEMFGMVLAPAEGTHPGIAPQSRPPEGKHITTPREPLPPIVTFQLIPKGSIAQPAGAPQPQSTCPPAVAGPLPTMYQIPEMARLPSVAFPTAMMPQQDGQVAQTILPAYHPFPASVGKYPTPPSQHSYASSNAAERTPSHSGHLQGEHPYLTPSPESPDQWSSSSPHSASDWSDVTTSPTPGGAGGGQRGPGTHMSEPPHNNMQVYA
Sequence of Pro-neuregulin-1, membrane-bound isoform (Homo sapiens) (Q02297 whole entry, looked up, the tested form may be a part, canonical isoform): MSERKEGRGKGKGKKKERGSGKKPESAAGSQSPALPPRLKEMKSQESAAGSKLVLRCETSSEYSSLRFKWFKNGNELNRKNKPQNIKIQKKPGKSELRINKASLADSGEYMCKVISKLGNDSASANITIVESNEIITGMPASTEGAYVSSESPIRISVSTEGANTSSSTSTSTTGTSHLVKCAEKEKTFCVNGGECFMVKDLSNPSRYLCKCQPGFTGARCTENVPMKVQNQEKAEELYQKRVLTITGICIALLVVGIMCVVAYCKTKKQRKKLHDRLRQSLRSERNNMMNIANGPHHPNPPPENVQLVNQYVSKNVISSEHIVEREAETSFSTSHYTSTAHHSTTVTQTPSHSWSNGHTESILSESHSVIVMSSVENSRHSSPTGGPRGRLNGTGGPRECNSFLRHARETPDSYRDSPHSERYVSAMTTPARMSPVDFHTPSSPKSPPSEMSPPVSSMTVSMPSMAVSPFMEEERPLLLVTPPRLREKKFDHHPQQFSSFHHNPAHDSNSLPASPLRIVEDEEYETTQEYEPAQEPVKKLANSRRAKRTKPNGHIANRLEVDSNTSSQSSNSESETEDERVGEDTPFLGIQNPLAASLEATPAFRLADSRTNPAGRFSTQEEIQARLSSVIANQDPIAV

Compound | composite z-score [1] | composite z-score [2] | composite z-score [3] | composite z-score [4] | composite z-score [5] | composite z-score [6] | composite z-score [7] | z-score [8] | composite z-score [9] | composite z-score [10]
CO[C@H]1COC(=O)[C@H](CCSC)NC(=O)CC=C[C@@H](C)COC(=O)[C@@H](OCc2ccccc2)C=C[C@@H]1C | -0.929 | 2.45 | -0.294 | -0.226 | -0.206 | -0.37 | 0.782 | -0.592 (inactive) | -0.327 | -0.0047
COc1ccc(-c2ccccc2[C@@H]2N[C@H](C(=O)O)CC[C@H]2C)cc1 | -0.285 | -0.0323 | -0.132 | 0.277 | 0.244 | -0.233 | 0.424 | -0.438 (inactive) | 0.0952 | -0.134
COC(=O)[C@@]1(Cc2ccc(OC)cc2)[C@H]2c3cc(C(=O)N(C)C)n(Cc4ccc(C)c(F)c4F)c3C[C@H]2CN1C(=O)c1ccccc1 | 0.372 | 0.251 | 0.162 | 0.315 | 0.498 | 0.57 | 0.964 | 0.803 (inactive) | 0.588 | 0.21
O=C1c2ccccc2[C@](Cc2ccccc2I)(C(=O)O)[C@H](c2ccc(CO)cc2)N1C1CCCCC1 | 0.007 | 0.297 | 0.0545 | 1.06 | 1.56 | 1.22 | 1.32 | 0.287 (inactive) | 0.892 | 0.011
Cc1ccc(N2C(=O)c3ccccc3[C@@H](C(=O)NCC(F)(F)F)[C@@H]2c2ccc(CO)cc2)nc1 | 1.83 | -1.33 | -0.195 | -1.11 | -2.11 | 1.15 | 1.26 | -0.307 (inactive) | -0.869 | -0.539
Cc1cc(C)c(C(O)C2C=CC3C(=O)N(C)C(=O)C3N2N2CCCCC2)c(C)c1 (stereo not given) | 0.0308 | 0.563 | 0.205 | 1.02 | 1.69 | 0.918 | 1.3 | 0.251 (inactive) | 1.27 | -0.206
CN1C2C=C(c3ccc(CO)cc3)C(C3C(=O)N(C(N)=O)C(=O)C32)C1c1cccs1 (stereo not given) | 0.631 | 0.056 | -0.0566 | 0.0657 | -0.458 | 0.839 | 1.27 | 1.02 (inactive) | -0.221 | -0.0645
Cc1ccc(S[C@]2(C(=O)NCCCN(C)C)CC(=O)N(C3CCCCC3)[C@@H]2c2ccc(CO)cc2I)cc1 | 1.93 | -0.697 | -0.113 | -0.546 | -0.197 | 0.266 | 0.942 | -1.31 (inactive) | 0.235 | -0.0645
CC(C)[Si](OCCCNS(=O)(=O)c1ccc(Br)cc1)(C(C)C)C(C)C | -0.491 | 0.231 | -0.0529 | 0.962 | 1.43 | 0.344 | 0.468 | -3.13 (inactive) | 0.623 | -0.0645
C=CCOC(=O)[C@@H]1[C@H]2C(=O)O[C@H](c3ccccc3)[C@H](c3ccccc3)N2[C@H](c2ccc(OCCOC(=O)[C@H]3C[C@H]4C(=O)N5CCC[C@H]5C(=O)N4[C@H]3c3ccc(O)cc3)cc2)[C@@]12C(=O)Nc1ccccc12 | -0.536 | 0.774 | -0.0169 | 0.691 | 0.742 | 0.968 | 1.3 | -0.619 (inactive) | -0.0007 | -0.0994
CCc1cccc(NC(=O)O[C@H]2[C@H](OC(=O)Nc3ccccc3)[C@@H](OC(=O)Nc3ccccc3)[C@@H](OC)O[C@@H]2CO)c1 | -0.0679 | 0.624 | 0.216 | 1.17 | 1.08 | 1.76 | 1.39 | 0.825 (inactive) | 0.891 | -0.0831
CCCC=C(CCC)[C@@H](NS(=O)(=O)c1ccc(C(F)(F)F)cc1)c1ccc(-c2ccccc2)cc1 | 0.357 | 0.0864 | 0.0407 | 0.309 | 1.5 | 0.801 | 1.02 | -0.001 (inactive) | 1.38 | 2.14
COC(=O)[C@@]1(Cc2ccc(OC)cc2)[C@H]2c3cc(C(=O)N(C)C)n(CCc4ccc(OC)c(Br)c4)c3C[C@H]2CN1C(=O)c1ccccc1 | 1.53 | 0.323 | 0.544 | 1.03 | 1.66 | 1.77 | 1.34 | -0.151 (inactive) | 1.95 | -0.0489
CCCC=C(CCC)[C@@H](NS(=O)(=O)c1ccc(-c2ccccc2)cc1)c1ccc(C(=O)OC)cc1 | 0.184 | -0.337 | -0.0363 | -0.198 | 0.268 | -0.33 | -0.656 | 1.55 (inactive) | -0.212 | -0.0994
COc1cc2c(cc1OC)CN(C(=O)[C@H]1[C@@H]3C(=O)O[C@@H](c4ccccc4)[C@@H](c4ccccc4)N3[C@@H](c3ccccc3OCCO)[C@]13C(=O)Nc1ccc(C#CC4(O)CCCCCC4)cc13)CC2 | -0.0648 | 0.705 | 0.0605 | 1.01 | 1.1 | 1.76 | 1.35 | -2.24 (inactive) | 0.319 | 0.245
CCCC=C(CCC)[C@@H](NC(=O)c1ccc(C(F)(F)F)cc1)c1ccccc1 | -0.0795 | 0.333 | -0.0483 | -0.195 | 0.237 | -0.256 | 0.113 | 2.78 (inactive) | 0.587 | -0.0296
C[C@]1(C(=O)NCc2ccccc2)c2ccccc2C(=O)N(Cc2cc(C(F)(F)F)cc(C(F)(F)F)c2)[C@H]1c1ccc(CO)cc1 | 0.158 | 1.05 | 0.168 | 0.149 | 1.04 | 0.196 | 1.23 | -1.65 (inactive) | 0.185 | -0.359
CCOC(=O)C1=CCC(c2cccc3ccccc23)N(S(=O)(=O)c2ccc(C)cc2)C1 (stereo not given) | 0.609 | -0.0897 | 0.0346 | 0.323 | 1.46 | 1.21 | 1.01 | -1.05 (inactive) | 0.95 | -0.0237
C=C(C(=O)CC[C@H](OC(=O)c1ccccc1-c1ccccc1C(=O)O)c1ccc(CO)o1)C(C)C | -0.547 | -0.113 | -0.0974 | 0.959 | -0.0673 | 1.25 | 1.33 | 0.112 (inactive) | 0.0357 | -0.0645
[N-]=[N+]=NCc1ccccc1C[C@]1(C(=O)N2CCCCC2)N=C(c2ccc(OCCCO)cc2)O[C@H]1c1ccccc1CN=[N+]=[N-] | -0.0017 | 0.759 | 0.0342 | 0.765 | 0.776 | 1.63 | 1.19 | -1.62 (inactive) | 1.29 | 0.142
C[C@H]1NC(=O)[C@@H](C)NC(=O)[C@@]23C(=O)N[C@@H](Cc4ccccc4)C2[C@H](C)[C@@]2(C)O[C@H]2C3/C=C/C/C=C\CNC1=O (stereo not given in full) | -0.372 | -0.0794 | -0.083 | -0.167 | -0.269 | 0.631 | 0.812 | 0.0028 (inactive) | -0.41 | -0.34
C=CCc1cccc([C@@H]2[C@@H](C)CC[C@H]3C(=O)N4[C@H](c5cccc(CC=C)c5)[C@@H](C)CC[C@H]4C(=O)N23)c1 | 0.0575 | 0.537 | -0.0677 | 0.873 | 1.07 | 1.12 | 0.536 | 0.313 (inactive) | 0.56 | 0.154
O=C1NC(=O)C2C1C=CC(C(O)C=Cc1ccc([N+](=O)[O-])cc1)N2Nc1ccccn1 (stereo not given) | -0.273 | 0.224 | 0.102 | 0.212 | 1.15 | -0.0777 | 0.966 | 0.126 (inactive) | -0.199 | -0.226
CO[C@H]1COC(=O)CC=C[C@H](C)[C@@H](OC)COC(=O)CC=C[C@@H]1C | -0.623 | 1.7 | -0.0775 | 0.227 | -0.209 | -0.768 | 0.692 | -1.12 (inactive) | -0.055 | -0.0994
CCCC=C(CCC)[C@@H](NC(=O)c1ccccc1)c1ccccc1 | 0.969 | -0.239 | -0.0392 | -0.41 | -0.028 | -0.806 | -0.943 | -0.788 (inactive) | 0.636 | 0.304
COc1ccc([Si](C)(C)[C@@H]2[C@@H](CCO)O[C@]3(C(=O)N(Cc4ccccc4)c4ccccc43)[C@H]2C)cc1 | -0.377 | 0.274 | -0.0692 | 0.351 | 0.216 | -0.01 | 0.501 | 0.377 (inactive) | -0.0439 | -0.0994
COc1ccc([C@H]2C[C@H]3C(Br)=C[C@]2(OC)C(=O)[C@]32CO2)cc1 | -0.207 | -0.187 | -0.0563 | 1.02 | -0.203 | -0.228 | -0.0338 | 0.926 (inactive) | 0.198 | 0.0722
CC(C)C[C@@H]1NC(=O)[C@H]2C[C@@H](C(=O)NCCCCCC[N+](C)(C)C)[C@@H](c3ccc(O)cc3)N2C1=O | -0.332 | 0.64 | -0.189 | -0.615 | -0.471 | 1.77 | 1.41 | 2.82 (inactive) | 0.0716 | -0.0994
